According to PubChem BioAssay AID1159580 (chemical genetic matrix, 2015):
About 2,000 (36%) of roughly 5,500 compounds were called active. Another 18% or so got no clear call; they are omitted. No stated cut-off is given here; in the data, active means normalized growth mostly below about 0.91 (no sharp cut-off); inconclusive means no clear call, values can overlap the other calls; inactive means mostly above about 0.92. Some of the results follow.

Experiment: chemical genetic growth profiling, strain panel (AID 1159580);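 further: tested at 20 µM; growth read once vehicle control cultures reached saturation at 30 °C; 1 = growth at the plate median or of vehicle wells; lower values mean less growth of the strain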
Conditions: S. cerevisiae deletion strains, growth OD

Measured: normalized growth

COc1ccc(C(=O)/C=C/c2ccccc2)cc1
active: locus YJL187C, strain SWE1, active compounds read low 0.917 | locus YKL009W, strain mrt4, active compounds read low 0.834 | locus YKL160W, strain elf1, active compounds read low 0.878 | locus YKR001C, strain vps1, active compounds read low 0.783 | locus YLL001W, strain dnm1, active compounds read low 0.898 | locus YLR027C, strain aat2, active compounds read low 0.846 | locus YLR113W, strain HOG1, active compounds read low 0.628 | locus YLR221C, strain rsa3, active compounds read low 0.809 | locus YLR262C, strain YPT6 (second series), active compounds read low 0.855 | locus YLR268W, strain sec22, active compounds read low 0.818 | locus YLR320W, strain mms22, active compounds read low 0.525 | locus YLR330W, strain CHS5, active compounds read low 0.854 | locus YLR342W, strain FKS1, active compounds read low 0.839 | locus YLR371W, strain rom2, active compounds read low 0.796 | locus YLR418C, strain cdc73, active compounds read low 0.358 | locus YML032C, strain rad52, active compounds read low 0.746 | locus YMR058W, strain fet3, active compounds read low 0.803 | locus YMR078C, strain ctf18, active compounds read low 0.73 | locus YMR125W, strain sto1, active compounds read low 0.856 | locus YMR205C, strain PFK2, active compounds read low 0.707 | locus YMR223W, strain ubp8, active compounds read low 0.852 | locus YNL071W, strain lat1, active compounds read low 0.307 | locus YNL233W, strain BNI4, active compounds read low 0.777 | locus YNL248C, strain rpa49, active compounds read low 0.687 | locus YNL298W, strain CLA4, active compounds read low 0.858 | locus YNL307C, strain MCK1, active compounds read low 0.239 | locus YOL147C, strain pex11, active compounds read low 0.752 | locus YOR083W, strain WHI5, active compounds read low 0.86 | locus YOR106W, strain vam3, active compounds read low 0.823 | locus YOR144C, strain elg1, active compounds read low 0.897 | locus YOR184W, strain ser1, active compounds read low 0.43 | locus YOR231W, strain MKK1, active compounds read low 0.757 | locus YOR270C, strain vph1, active compounds read low 0.613 | locus YOR290C, strain snf2, active compounds read low 0.792 | locus YPL051W, strain arl3, active compounds read low 0.868 | locus YPL078C, strain atp4, active compounds read low 0.799 | locus YPL106C, strain sse1, active compounds read low 0.76 | locus YPL256C, strain CLN2, active compounds read low 0.74 | locus YPR163C, strain tif3, active compounds read low 0.432 | locus YPR167C, strain met16, active compounds read low 0.889 | strain wtn01, active compounds read low 0.811
inactive: locus YJR066W, strain TOR1, active compounds read low 0.841 | locus YKL068W, active compounds read low 0.983 | locus YKL085W, strain MDH1 (second series), active compounds read low 0.974 | locus YKL085W, strain MDH1, active compounds read low 0.974 | locus YKL190W, strain CNB1, active compounds read low 1.01 | locus YKR026C, strain gcn3, active compounds read low 0.983 | locus YKR091W, strain srl3, active compounds read low 0.982 | locus YLL026W, active compounds read low 0.971 | locus YLL041C, strain sdh2, active compounds read low 0.999 | locus YLR039C, strain RIC1, active compounds read low 0.792 | locus YLR058C, strain SHM2, active compounds read low 0.899 | locus YLR102C, strain apc9, active compounds read low 0.964 | locus YLR258W, strain gsy2, active compounds read low 0.936 | locus YLR357W, strain rsc2, active compounds read low 0.957 | locus YLR370C, strain arc18, active compounds read low 0.978 | locus YLR384C, strain iki3, active compounds read low 0.969 | locus YML016C, strain PPZ1, active compounds read low 0.947 | locus YML120C, strain ndi1, active compounds read low 0.954 | locus YML124C, strain tub3, active compounds read low 0.958 | locus YMR129W, active compounds read low 0.985 | locus YMR231W, strain pep5, active compounds read low 1 | locus YMR307W, strain GAS1, active compounds read low 0.939 | locus YNL067W, strain RPL9B, active compounds read low 0.954 | locus YNL128W, strain TEP1, active compounds read low 0.922 | locus YNL183C, strain NPR1, active compounds read low 0.838 | locus YNL209W, strain ssb2, active compounds read low 0.968 | locus YNL250W, strain rad50, active compounds read low 0.958 | locus YNL271C, strain bni1, active compounds read low 0.92 | locus YNL322C, strain KRE1 (second series), active compounds read low 0.917 | locus YNR049C, strain mso1, active compounds read low 0.995 | locus YNR052C, strain pop2, active compounds read low 0.941 | locus YOL006C, strain TOP1, active compounds read low 0.664 | locus YOL012C, strain htz1 0.771 | locus YOR001W, strain rrp6, active compounds read low 0.905 | locus YOR061W, strain CKA2, active compounds read low 0.981 | locus YOR069W, strain VPS5, active compounds read low 0.958 | locus YOR070C, strain gyp1, active compounds read low 0.928 | locus YOR080W, strain dia2, active compounds read low 0.981 | locus YOR136W, strain idh2, active compounds read low 0.939 | locus YOR265W, strain rbl2, active compounds read low 0.994 | locus YOR316C, strain cot1, active compounds read low 0.966 | locus YPL240C, strain hsp82, active compounds read low 0.954 | locus YPR119W, strain clb2, active compounds read low 0.964 | locus YPR141C, strain kar3, active compounds read low 0.965
